# Data from the supplement of paper PMC10037445.
# In all, about 2,900 compounds were measured (“NF-kB SEAP reporter activity, fold change vs agonist alone”: median about 0.99, highest 2% from about 2.6 on). The list comes from a sample in which the highest values are over-represented; it also holds similar structures and randomly drawn compounds.
# Assays:
# RAW-Dual [1] = assay: NF-kB SEAP reporter activity, fold change vs agonist alone; higher = enhanced NF-kB activity; settings: library stock concentration (final ~1000-fold dilution): 10 mM
# In short: (§1)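 Cytotoxic wells were those whose IncuCyte confluency was below 70% of agonist controls in both mask sets. The cells were RAW-Dual macrophages at 50,000 cells/well in DMEM on 384-well plates, dosed with 50 nL of library stock by pin tool, stimulated with a PRR agonist 1 h later, and kept at 37 °C, 5% CO2 for 20 hours. IRF and NF-κB reporter activity, as fold change over agonist-alone wells, came from supernatant read by QuantiLuc luminescence and QuantiBlue absorbance, respectively.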
# RAW-Dual [2] = assay: NF-kB SEAP reporter activity, fold change vs agonist alone; cytotoxicity flag (confluency mask): not cytotoxic; higher = enhanced NF-kB activity
# In short: as §1
# RAW-Dual [3] = assay: NF-kB SEAP reporter activity, fold change vs agonist alone; cytotoxicity flag (confluency mask): cytotoxic (confluency <70% of control); higher = enhanced NF-kB activity
# In short: as §1
# [4] = cytotoxicity flag (confluency mask): not cytotoxic, agonist: Imiquimod (TLR7) […]
# [5] = cytotoxicity flag (confluency mask): not cytotoxic, agonist: MPLA (TLR4) […]
# [6] = agonist: ODN 1826 (TLR9) 0.5 ug/mL
# [7] = agonist: Pam2CSK4 (TLR2/6) 0.1 ug/mL
# [8] = agonist: Pam3CSK4 (TLR2/1) 0.1 ug/mL
compound,measurement,setting,value
Cc1ccc(Sc2cncc3sc(C(N)=O)cc23)cc1,NF-kB SEAP reporter activity,RAW-Dual [1]; [4],2.48
same,NF-kB SEAP reporter activity,RAW-Dual [1]; [5],1.93
Cc1ccc(Sc2cncc3sc(C(N)=O)cc23)cc1 (library stock concentration (final ~1000-fold dilution): 10 mM),NF-kB SEAP reporter activity,RAW-Dual [2]; agonist: LPS (TLR4) 0.1 ug/mL,2.89
same,NF-kB SEAP reporter activity,RAW-Dual [2]; [6],2.2
same,NF-kB SEAP reporter activity,RAW-Dual [2]; [7],1.62
same,NF-kB SEAP reporter activity,RAW-Dual [2]; [8],3.34
CCc1ccc(NC(=O)Nc2ccccc2)cc1 (library stock concentration (final ~1000-fold dilution): 10 mM),NF-kB SEAP reporter activity,RAW-Dual [2]; agonist: LPS (TLR4) 0.1 ug/mL,1.12
same,NF-kB SEAP reporter activity,RAW-Dual [2]; [6],0.823
same,NF-kB SEAP reporter activity,RAW-Dual [2]; [7],0.702
same,NF-kB SEAP reporter activity,RAW-Dual [2]; [8],0.652
CCCCCCCCCCCCCCCCCC(=O)O (library stock concentration (final ~1000-fold dilution): 10 mM),NF-kB SEAP reporter activity,RAW-Dual [2]; agonist: LPS (TLR4) 0.1 ug/mL,0.849
same,NF-kB SEAP reporter activity,RAW-Dual [2]; [6],1.02
same,NF-kB SEAP reporter activity,RAW-Dual [2]; [7],0.95
same,NF-kB SEAP reporter activity,RAW-Dual [2]; [8],1.17
O=C(CCCCCCC(=O)Nc1ccccc1)NO (library stock concentration (final ~1000-fold dilution): 10 mM),NF-kB SEAP reporter activity,RAW-Dual [3]; agonist: LPS (TLR4) 0.1 ug/mL,6.47
same,NF-kB SEAP reporter activity,RAW-Dual [3]; [6],2.34
same,NF-kB SEAP reporter activity,RAW-Dual [3]; [7],0.808
same,NF-kB SEAP reporter activity,RAW-Dual [3]; [8],1.86
CCCC(=O)Nc1cccc(NC(=O)c2ccccc2Br)c1,NF-kB SEAP reporter activity,RAW-Dual [1]; [4],1.06
same,NF-kB SEAP reporter activity,RAW-Dual [1]; [5],0.952
O=C(CCCCCCC(=O)NO)NO,NF-kB SEAP reporter activity,RAW-Dual [1]; [4],2.03
same,NF-kB SEAP reporter activity,RAW-Dual [1]; [5],2.57
O=C(CCCCCCCC(=O)NCCO)NCCO,NF-kB SEAP reporter activity,RAW-Dual [1]; [4],0.913
same,NF-kB SEAP reporter activity,RAW-Dual [1]; [5],1.03
O=C(CCCCCCC(=O)NO)NO (library stock concentration (final ~1000-fold dilution): 10 mM),NF-kB SEAP reporter activity,RAW-Dual [2]; agonist: LPS (TLR4) 0.1 ug/mL,3.77
same,NF-kB SEAP reporter activity,RAW-Dual [2]; [6],1.62
same,NF-kB SEAP reporter activity,RAW-Dual [2]; [7],0.78
same,NF-kB SEAP reporter activity,RAW-Dual [2]; [8],1.21
O=C(CCCCCCCC(=O)NCCO)NCCO (library stock concentration (final ~1000-fold dilution): 10 mM),NF-kB SEAP reporter activity,RAW-Dual [2]; agonist: LPS (TLR4) 0.1 ug/mL,1.2
same,NF-kB SEAP reporter activity,RAW-Dual [2]; [6],0.998
same,NF-kB SEAP reporter activity,RAW-Dual [2]; [7],0.991
same,NF-kB SEAP reporter activity,RAW-Dual [2]; [8],0.856
O=C(CCCCCCC(=O)Nc1ccccc1)NO,NF-kB SEAP reporter activity,"RAW-Dual [1]; cytotoxicity flag (confluency mask): cytotoxic (confluency <70% of control), agonist: Imiquimod (TLR7) […]",2.38
same,NF-kB SEAP reporter activity,"RAW-Dual [1]; cytotoxicity flag (confluency mask): cytotoxic (confluency <70% of control), agonist: MPLA (TLR4) […]",2.6
CCCCCCCCCCCCCCCCCC(=O)O,NF-kB SEAP reporter activity,RAW-Dual [1]; [4],0.96
same,NF-kB SEAP reporter activity,RAW-Dual [1]; [5],1.05
CCc1ccc(NC(=O)Nc2ccccc2)cc1,NF-kB SEAP reporter activity,RAW-Dual [1]; [4],0.892
same,NF-kB SEAP reporter activity,RAW-Dual [1]; [5],1.01
CCCC(=O)Nc1cccc(NC(=O)c2ccccc2Br)c1 (library stock concentration (final ~1000-fold dilution): 10 mM),NF-kB SEAP reporter activity,RAW-Dual [2]; agonist: LPS (TLR4) 0.1 ug/mL,0.939
same,NF-kB SEAP reporter activity,RAW-Dual [2]; [6],0.996
same,NF-kB SEAP reporter activity,RAW-Dual [2]; [7],0.966
same,NF-kB SEAP reporter activity,RAW-Dual [2]; [8],1.15
